# High-throughput results (PubChem BioAssay)
# ELG1 genotoxic: genotoxicity induction in ELG1-luciferase HEK293T cells; HEK293T ELG1-luciferase reporter, luminescence, 16 h; Potency, µM (top dose mostly 46 µM), most hits filed as activators; AID 504466; 330,000 compounds, 1.3% hits; further: nearly all actives have a fitted effect of over 60% in size
#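 DMSO vehicle served as control against compound-treated ELG1-luciferase HEK293T cells; exposure lasted 16 hr at 37 °C and 5% CO2, followed by ONE-Glo luminescence detection after 30 min.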
# Rab9 prom act: activates the Rab9 promoter; Potency, µM (titrated, usually from 9.22 µM), actives largely listed as activators; AID 485297; Huh7 Rab9 promoter-luciferase reporter, luminescence, 24 h; 320,000 compounds, 2.8% hits; further: nearly all actives have a fitted effect of over 60% in size
#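 Huh7 cells stably carrying a Rab9 promoter-luciferase reporter, 1500 cells per well in OP-MEM I with 10% FBS, treated with compound 24 hours at 37C. Luciferase activity read by luminescence after 10 minutes with Amplite reagent.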
# NPC1 prom act: NPC1 promoter activation; Huh7 NPC1 promoter luciferase reporter, 24 h; Potency, µM (titrated, usually from 9.22 µM), usual class: activators; 320,000 compounds, 2.4% hits; further: nearly all actives have a fitted effect of over 60% in size
#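 Huh7 cells stably carrying NPC1 promoter–luciferase, plated in Opti-MEM with 10% FBS for 2 h, were exposed to compound in DMSO for 24 h at 37 °C; luciferase reagent was added for 10 min and luminescence read.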
# FLuc counter: firefly luciferase modulation, counter-screen for miR-21 project; P08659; purified FLuc, Km substrates, luminescence inhibition; Potency, µM (series often up to 57.5 µM), actives largely listed as inhibitors; 360,000 compounds, 6.9% hits; further: nearly all actives have a fitted effect of over 55% in size
# Target sequence (P08659 whole entry, looked up): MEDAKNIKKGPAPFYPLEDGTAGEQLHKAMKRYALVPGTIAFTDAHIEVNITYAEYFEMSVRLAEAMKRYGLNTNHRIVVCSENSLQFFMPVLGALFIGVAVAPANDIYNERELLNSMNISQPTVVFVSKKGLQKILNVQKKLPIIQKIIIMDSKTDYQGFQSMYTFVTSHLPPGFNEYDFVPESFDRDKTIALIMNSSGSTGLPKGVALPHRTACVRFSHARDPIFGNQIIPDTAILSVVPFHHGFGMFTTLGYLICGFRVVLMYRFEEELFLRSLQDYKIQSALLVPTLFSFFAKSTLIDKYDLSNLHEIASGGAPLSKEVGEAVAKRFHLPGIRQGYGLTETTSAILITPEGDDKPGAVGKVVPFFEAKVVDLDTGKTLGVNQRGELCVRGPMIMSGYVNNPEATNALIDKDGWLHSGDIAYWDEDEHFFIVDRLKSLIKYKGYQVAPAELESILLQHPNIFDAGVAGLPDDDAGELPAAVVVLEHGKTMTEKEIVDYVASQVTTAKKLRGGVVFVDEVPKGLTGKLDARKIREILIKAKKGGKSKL
#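 Purified P. pyralis luciferase, 10 nM final, with Km-level 10 uM D-luciferin and 10 uM ATP in 50 mM Tris acetate pH 7.5, 10 mM Mg acetate, 0.01% Tween-20, 0.05% BSA; 6-point qHTS titration about 60 µM downward; luminescence read.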
# SMN2 splice enh: SMN2 splice variant enhancement. 210,000 compounds, 2.8% hits. HEK293 SMN2-luciferase splicing reporter, luminescence, 30-36 h. Potency, µM (doses to about 46.1 µM), actives largely listed as activators. AID 1458; further: nearly all actives have a fitted effect of over 55% in size
#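 HEK293 cells carry an SMN2 minigene-luciferase reporter in which exon 7 inclusion puts luciferase in frame. Cells were seeded at 2000 cells/well, attached for 10-12 hours, then exposed to compounds for 30-36 hours at 37C before ONE-Glo luminescence.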
# Hits are given with their value; - = inactive; ? = inconclusive; . = no result shown; [ ] = dose if it differs, or a comment. Compounds with a hit are over-represented: about 7.4% of the library has one in this group of screens. The call rests on the fitted dose curve; in most records, active means well fitted curve in the direction sought with a large enough effect; inconclusive means small, poorly fitted or top-dose-only effect, or another doubt; inactive means no such curve, though single readings can be large; an effect the other way counts as inactive or inconclusive.
SMILES,ELG1 genotoxic,Rab9 prom act,NPC1 prom act,FLuc counter,SMN2 splice enh
CC(C)(C)C(=O)NNC(=O)CCCOc1ccc(Cl)cc1Cl,-,-,-,-,-
Cc1ccc(-c2cnc3ccccc3n2)cc1C,?,-,?,0.54µM,.
CCC(=O)c1ccc(OCC(=O)Nc2cccc(S(=O)(=O)N(C)c3ccccc3)c2)cc1,-,-,-,15µM,.
CC1(C(=O)O)C=CCN1C(=O)c1ccccc1 (stereo not drawn),-,-,-,-,-
N/C(=N\OC(=O)Cc1ccccc1)c1cccc(Br)c1,-,-,-,17µM,-
CC(C)(C)c1ccc(OCCSc2nc(-c3cccs3)nc3cc(=O)[nH]n23)cc1,.,.,.,15.1µM,.
Brc1ccc(-c2csc(-c3ccncc3)n2)cc1,?,?,-,4.8µM,?
CCC1=C2CC[C@H]3C(=O)N(c4ccccc4)C(=O)[C@H]3[C@H]2[C@@]2(C)C(=O)N(Cc3ccccc3)C(=O)N2C1=O,.,.,.,.,-
Clc1ccc(-c2csc(N3CCOCC3)n2)cc1,?,3.16µM,?,10.7µM,17.8µM
CCc1ccc(NC(=O)CN2CCc3ccccc3C2)cc1,?,-,-,23.9µM,-
Cn1c(CCCOc2ccc(Cl)cc2Cl)nnc1SCC(=O)Nc1ccc(F)c(Cl)c1,-,-,-,-,-
Cc1cccc(N2C(=O)CSC23C(=O)N(CC(=O)NCc2ccccc2Cl)c2ccccc23)c1 (stereo not drawn),.,.,.,-,.
CNc1ncc(C(=O)c2ccc(-c3ccccc3)cc2)s1,?,2.51µM,2µM,3.01µM,.
Cc1cccc(-c2nc3c4ccccc4nc(N4CCN(c5cc(C)ccc5C)CC4)n3n2)c1,.,.,.,-,-
Cc1ccccc1NC(=O)c1ccccn1,-,-,-,?,.
COc1ccccc1CNC(=O)CN1C(=O)CSc2ccc(S(=O)(=O)N3CCCCC3)cc21,.,.,.,-,.
COc1cc(/C=N/NC(=S)Nc2cccc(S(=O)(=O)N(C)C)c2)cc(OC)c1O,-,-,-,15µM,-
c1csc(CSc2nc3ccccc3s2)c1,15µM,3.5µM,?,4.8µM,?
CCn1c(C)cc(/C=C2/NC(=O)N(c3ccccc3)C2=O)c1C,?,1.4µM,3.2µM,7.6µM,11µM
CC(C)(C)C1CCc2c(sc3nc(-c4cc5cc(Br)ccc5oc4=O)[nH]c(=O)c23)C1 (stereo not drawn),.,.,.,-,.
O=C(Nc1cccc(-c2cn3c(n2)SCC3)c1)c1ccc(Br)o1,-,-,-,?,-
C(=C\c1ccccc1)/C=N/Nc1nc(N2CCOCC2)nc(N2CCOCC2)n1,-,-,-,-,-
O=C(NCc1cccnc1)c1ccc(-c2cc(Cl)ccc2Cl)o1,-,-,-,-,.
COCCn1c(C)cc(C(=O)COC(=O)c2ccccc2Br)c1C,0.206µM,-,-,0.0953µM,.
COc1cc(Cl)c(C)cc1NC(=O)Cn1ncc2c(=O)oc3ccccc3c21,.,.,.,-,-
SMILES,ELG1 genotoxic,Rab9 prom act,NPC1 prom act,FLuc counter,SMN2 splice enh
Oc1c(Cl)cc(Cl)cc1/C=N/NC(=S)NC1CC2C=CC1C2 (stereo not drawn),-,-,-,?,.
O=C(Nc1ccc(Cl)cn1)c1ccc2ccccc2n1,?,?,?,1.51µM,20µM
CC(=O)Cc1nsc(NC(=O)c2oc(-c3ccccc3Cl)cc2C)n1,-,-,-,?,-
O=C(c1ccco1)N1N=C(c2cccs2)CC1c1ccc(F)cc1 (stereo not drawn),-,-,-,-,-
Cc1noc(C)c1C(=O)N1CCC[C@@]2(CCN(C(=O)Nc3ccccc3)C2)C1,.,.,.,.,-
Cc1cc(C)n(-c2ccc(C(=O)NCc3cccs3)cc2)n1,-,-,-,-,-
COc1cc(C)ccc1OCc1cc(C(=O)N2C[C@H]3CC[C@H]2C3)no1,-,-,-,-,.
COc1ccc(Nc2ncnc3nc[nH]c23)cc1OC,-,-,-,-,?
NC(Cc1ccccc1)=NCC(=O)O,.,.,.,.,-[9.22 µM]
COC(=O)c1ccsc1NC(=O)c1ccc2c(c1)OCCO2,-,-,-,19µM,.
CCOC(=O)c1[nH]c(C)c(CCC(=O)Nc2ccc(C)cc2Cl)c1C,.,.,.,-,.
CC(=O)Nc1ccc(-c2cn3c(n2)SCC3)cc1,?,2.82µM,?,?,.
CCNc1nc(NC(C)CC)nc(Oc2ccc(OCC)nn2)n1 (stereo not drawn),?,-,-,-,5.6µM
CC(Oc1ccc(Cl)cc1Cl)C(=O)Nc1cccc(O)c1 (stereo not drawn),-,-,-,17µM,-
Cc1ccc(-c2nnn(CC(=O)N(c3ccccc3)C(C(=O)NC3CCCC3)c3ccncc3)n2)o1 (stereo not drawn),-,-,-,-,.
Cc1ccc2nc(-c3ccc(NC(=O)COC(=O)c4ccco4)cc3)sc2c1,2.9µM,0.32µM,0.45µM,11µM,2.2µM
COc1cccc(N2CCN(C(=O)c3ccc(NC(=O)c4nsc5ccccc45)cc3)CC2)c1,.,.,.,1.2µM,.
O=C(O)CCCc1ccc2c(c1)CCc1ccccc1-2,-,-,-,4.3µM,.
Cc1ccc(C)c(OCC(=O)Nc2cccc(C(=O)O)c2)c1C,?,?,?,10.7µM,12.6µM
CCOC(=O)c1ccc(NC(=O)CC(=O)Nc2ccc3nc4n(c(=O)c3c2)CCCCC4)cc1,.,.,.,-,-
Clc1ccccc1Nc1nc(-c2ccncc2)nc2ccccc12,-,-,-,-,.
COc1ccc(-n2c(-c3ccc(F)cc3)cnc2SCC(=O)NCc2ccco2)cc1,?,-,-,23.9µM,-
Cc1cc(C(=O)CN2C(=O)NC3(CCCc4ccccc43)C2=O)c(C)n1Cc1cccs1 (stereo not drawn),-,-,-,6µM,-
COc1ccc(/C=C/C(=O)Nc2cccc(C(C)=O)c2)cc1,-,?,?,0.953µM,11.2µM
CCOc1cc(/C=N/N=C(N)N)ccc1OCc1ccc(Cl)cc1,-,-,-,?,-
SMILES,ELG1 genotoxic,Rab9 prom act,NPC1 prom act,FLuc counter,SMN2 splice enh
Oc1ccc(/C=N/Nc2ncnc3nc[nH]c23)cc1,-,-,-,?,.
COC(=O)/C(=C\C=C\c1ccccc1)NC(=O)c1ccccc1,-,-,-,?,-
Cc1ccc(Cn2c(CNC(=O)c3ccc(Cl)c([N+](=O)[O-])c3)nc3cccnc32)cc1,.,.,.,-,.
Cc1ccc(OCC(=O)Nc2ccc(S(=O)(=O)N3CCCCC3)cc2)c([N+](=O)[O-])n1,-,-,-,-,-
COc1ccc(Oc2ccc(C(F)(F)F)cc2N)cc1,-,?,-,17µM,.
COc1ccc(/C=C/C(=O)NC2CC3CCC2C3)cc1 (stereo not drawn),?,-,-,16.9µM,.
Cc1cccc(C)c1OCc1cc(=O)n2c3c(sc2n1)CCCC3,.,.,.,-,-
Cc1ccc(NC(=O)c2cn(-c3cccc(C)n3)cn2)cc1,?,3.5µM,2.8µM,?,?
O=C1C(c2c(O)[nH]c3ccccc23)=Nc2ccccc21,.,?,-,-,-
O=C(CCN1C(=O)/C(=C/c2ccc(Cl)cc2)SC1=S)Nc1cccnc1,-,-,-,-,.
O=C(c1cc(-c2cccs2)nc2ccccc12)N1CCN(c2ccccc2)CC1,-,-,-,11µM,-
O=S(=O)(O)c1cc(N=Nc2cccc3ccccc23)c(O)c2ncccc12,.,.,.,.,-[9.22 µM]
